Source: PubChem BioAssay (National Center for Advancing Translational Sciences (NCATS))
JMJD2E inh = qHTS Assay for Inhibitors of Human Jumonji Domain Containing 2E (JMJD2E); Potency, µM (top dose mostly 57.1 µM), for the others: at the highest dose activity change, negative = inhibition, hits mostly inhibitors; Lysine-specific demethylase 4E (Homo sapiens), B2RXH2; JMJD2E catalytic domain, FDH-coupled NADH fluorescence (FDH is formaldehyde dehydrogenase); 230,000 compounds, 1.6% hits;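 further: potency means the concentration at half of the fitted maximal effect; 0% = wells with enzyme and -100% = buffer wells without enzyme; nearly all actives have a fitted effect of over 50% in size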
ALDH1A1 inh = qHTS Assay for Inhibitors of Aldehyde Dehydrogenase 1 (ALDH1A1) | Aldehyde dehydrogenase 1A1 (Homo sapiens), P00352 | Purified ALDH1A1, NADH fluorescence, propionaldehyde substrate | Potency, µM (doses to about 75.3 µM), for the others: at the top dose activity, negative = inhibition, most hits filed as inhibitors | 220,000 compounds, 7.3% hits;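 further: potency means the concentration at half of the fitted maximal effect; plate controls were no enzyme wells and a reference inhibitor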
HPGD inh = qHTS Assay for Inhibitors of HPGD (15-Hydroxyprostaglandin Dehydrogenase); purified HPGD, NADH fluorescence kinetic, PGE2 substrate; Potency, µM, without a hit: at the top dose activity change, negative = inhibition, usual class: inhibitors; 150,000 compounds, 4.3% hits; further: potency means the concentration at half of the fitted maximal effect
Target sequence (P15428 whole entry, looked up): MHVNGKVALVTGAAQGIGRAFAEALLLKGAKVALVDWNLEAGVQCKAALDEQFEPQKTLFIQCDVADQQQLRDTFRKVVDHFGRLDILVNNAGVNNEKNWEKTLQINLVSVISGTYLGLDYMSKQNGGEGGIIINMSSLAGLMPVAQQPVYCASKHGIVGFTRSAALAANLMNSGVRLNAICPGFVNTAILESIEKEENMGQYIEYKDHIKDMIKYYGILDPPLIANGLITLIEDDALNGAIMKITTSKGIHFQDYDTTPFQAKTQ
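NADH formation kinetics: reaction with 30 uM PGE2 and 1 mM NAD+ (final), 20 nM enzyme, Tris-HCl pH 8 with Tween 20, after 15 min compound preincubation at room temperature. Fluorescence change, last versus first of five reads.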
PNC inhibitor = High Content Assay for Compounds that inhibit the Assembly of the Perinucleolar Compartment | activity change (PNC), negative = inhibition, % at 10 µM | AID 2417, 2010 | PC3M PTB-GFP, PNC prevalence imaging, 16 h; stronger effect = lower value | 140,000 compounds, 3.1% hits;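 active means readout at or below -70, meaning at least 70% loss of cells showing the perinucleolar compartment, a nuclear body marking cancer cells; inconclusive means readout between -30 and a set limit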;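 further: plate controls were DMSO wells for no effect and camptothecin positive control wells for full effect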
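Read-out is percentage of cells bearing a perinucleolar compartment, from automated 20x imaging of fixed, Hoechst-stained PC3M PTB-GFP cells. Cells were seeded 4 h, then exposed 16 h to compound (23 nl of library stock) in duplicate plates.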
* marks the source's active call; other numbers are inactive results; u = inconclusive; x = no result shown; ! = repeats disagree; [ ] = another dose, or the depositor's remark. In the library only some 11% were active in any assay of this set; here they are far more common. Unless noted, the call rests on the fitted dose curve; in most records, active means well fitted inhibition curve with a large enough effect (not every such curve was filed as active); inconclusive means small, poorly fitted or top-dose-only effect, or another doubt; inactive means no such curve, though single readings can be large or run the other way. Unless noted, on the % scale 0 is the no-effect control and ±100 the full control effect.

SMILES	JMJD2E inh	ALDH1A1 inh	HPGD inh	PNC inhibitor
O=C1C(Cl)=C(N2CCCCCC2)C(=O)N1c1ccccc1	-9.6%	u	15.8µM*	u
CCSCC[C@H](N)C(=O)O	x	1.7%[13.5 µM]	-14.2%	x
O=C1c2ccccc2C(Nc2ccc(S(=O)(=O)N3CCCCCC3)cc2)N1c1ccccn1 (stereo not drawn)	-0.2%	0.794µM*	-7.1%	-93.3*
CON(C)C(=O)Nc1ccc(Cl)cc1	6.5%	4.2%	-6.4%	-121.3*
C=C(C)[C@H]1O[C@H]2CC[C@@]3(C)[C@@](O)(CC[C@H]4[C@@H]5OC(C)(C)[C@H]6C[C@@H]7C(=C)Cc8c(Cl)cc9[nH]c(c5c9c8[C@@]76O)[C@@]43C)[C@]23O[C@@H]3[C@H]1O	x	-0.4%	x	x
COc1ccc(Nc2ncc(C(=O)N3CCC4(CC3)OCCO4)c3ccccc23)cc1	-3.7%	-10.1%	22.4µM*	u
O=C(Cn1c2c(c(-c3ccccc3Cl)cc1=O)CCC2)N1CCC2(CC1)OCCO2	0.9%	u	u	-94.6*
CN1C(=O)/C(=C\c2ccc(N3CCCCCC3)cc2)C(=O)NC1=S	-21.3%	0.0708µM*	x	x
Clc1ccc(C(c2ccc(Cl)cc2)C(Cl)Cl)cc1	x	0.6%	-11.1%	x
N#CC1=C(N)Oc2n[nH]c(-c3cccs3)c2C1c1ccsc1 (stereo not drawn)	u	-3.5%	-14.1%	u
Cc1c(N=Nc2c(O)n(-c3ccc(Br)cc3)c(=O)[nH]c2=O)c(=O)n(-c2ccccc2)n1C	u	-16.3%	x	x
C[C@]12CC[C@@H]3[C@H](CCC4=CC(=O)CC[C@]43C)[C@]1(O)CC[C@@]2(O)C(=O)CO	x	7.5%[13.5 µM]	-6.7%	x
C/C(CC(=O)N1CCN(C=O)CC1)=N\NC(=O)c1cccc([N+](=O)[O-])c1	2.0%	25.1µM*	x	x
CCC1C2CC3C4N(C)c5ccccc5[C@]45CC(C2C5O)N3C1O (stereo partly drawn)	8.5%	10.3%	-2.1%	x
C=CCN1C(=O)/C(=C/c2cc(C)n(-c3cccnc3)c2C)C(=O)NC1=S	-1.9%	u	10µM*	39.1
Cc1noc(C)c1C(=O)N1CCC[C@@]2(CCN(CC(C)C)C2)C1	x	-6.7%	3.0%	x
CC/C(=N\N1CCN(C)CC1)c1c(O)[nH]c(=O)[nH]c1=O	3.6%	-5.1%	-10.7%	-10.6
Cc1ccc2c(c1)N(CCC(=O)N1CCC3(CC1)OCCO3)C(=O)CO2	4.3%	10µM*	-13.1%	3.9
COc1cc2c(cc1O)C(CCc1ccc(Cl)cc1)N(C)CC2 (stereo not drawn)	0.1%	-4.7%	-8.1%	x
CCCCCC1CC(CC#CCN2CCOCC2)C(=O)O1 (stereo not drawn)	u	6.31µM*	-0.3%	u
CN1C(=O)/C(=C\c2ccc(N3CCCCC3)o2)C(=O)NC1=S	-3.6%	u	-18.3%	u
Cc1cc(C=C2C(=O)NC(=O)NC2=O)c(C)n1-c1cccnc1	-19.2%	x	x	x
Cc1ccc(C)c(OCC(=O)N2CCCN(C)CC2)c1	0.9%	0.9%	-1.2%	-112.3*
CN1CCN2c3ccc(N)cc3CC3(C(=O)NC(=O)NC3=O)C2C1 (stereo not drawn)	3.98µM*	x	x	x
C/C(=N\Nc1ccccc1)c1c(O)n(Cc2ccccc2)c(=O)[nH]c1=O	-4.9%	-2.2%	28.2µM*	29.8
SMILES	JMJD2E inh	ALDH1A1 inh	HPGD inh	PNC inhibitor
O=[As](O)(O)c1ccc(NCc2ccccc2)cc1	x	u	0.0%	x
C[C@@H](Cc1cccc(C(F)(F)F)c1)NCCCc1ccccc1	-2.6%	1.3%	-6.6%	x
CN1C(=O)C(=Cc2ccc(OCCN(C)c3ccccn3)cc2)C(=O)N(C)C1=O	u	7.94µM*	x	x
C/C(=N\N1CCN(C)CC1)c1c(O)[nH]c(=O)[nH]c1=O	0.6%	-3.7%	-8.7%	-121.5*
CCCCCCCCCCCCC/C=C/[C@@H](O)[C@@H](N)COP(=O)([O-])OCC[N+](C)(C)C	6.2%	1.4%	-13.0%	x
c1ccc2c(c1)Sc1ccccc1N2C[C@H]1CN2CCC1CC2	x	11.8%[13.5 µM]	-1.7%	x
C=CC=O	x	0.0224µM*	-6.8%	x
c1ccc(Nc2ccc(Nc3ccccc3)cc2)cc1	x	u	-22.3%	x
O=C1/C(=C\c2ccc(Cl)cc2Cl)N2CCC1CC2	6.6%	x	x	x
O=C(CN1CCOCC1)c1ccc2cc[nH]c2c1	1.8%	u	-25.3%	29.3
CN1C(=O)/C(=C/c2ccc(N3CCCCCC3)o2)C(=O)NC1=S	0.8%	u	-19.8%	0.0
Cc1cc(C=C2C(=O)NC(=S)NC2=O)c(C)n1C1CCCC1	5.8%	7.08µM*	x	x
